# Data taken from PubChem BioAssay (EPA / NIEHS).
# Records with an inconclusive call do not appear. Activity calls are given as the source filed them. Rule for the calls: active = hit-call score of the fitted dose curve at least 0.9, where 1 is the maximum; inconclusive = response in the unintended direction; inactive = score below 0.9.
# Test: CCTE_Deisenroth_AIME_384WELL_CTox_Inactive: Cytotoxicity Assessment (CTOX) in CCTE's 384-well Estrogen Receptor Transactivation Assay without AIME metabolic competence (metabolism negative), Deisenroth Lab (AID 2284039);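 note: cell viability via live-cell protease substrate cleaved to fluorescent probe; cells exposed 24 h to medium preincubated 2 h with alginate-water beads without S9; loss of fluorescence signal means loss of viability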
# Method: CCTE_Deisenroth_AIME_384WELL (AIME metabolism assay) is a cell-based, single-readout assay that uses VM7Luc4E2, a human mammary gland/breast cell line, with measurements taken at 24 hour after chemical dosing in a 384-well plate.CCTE_Deisenroth_AIME_384WELL_CTox_Inactive is one of four assay components measured or calculated from the CCTE_Deisenroth_AIME_384WELL assay. It is designed to make measurements of a protease substrate, a type of viability indicator, as detected with substrate cleavage to a fluorescent probe in living cells.CCTE_Deisenroth_AIME_384WELL_CTox_Inactive is a component of the CCTE_Deisenroth_AIME_384WELL assay that measures the effect of retroftting the VM7Luc ERTA assay with the Alginate Immobolization of Metabolic Enzymes (AIME) metabolism method. AIME is optimized to impart phase I hepatic metabolism using phenobarbital/beta-naphthoflavone induced hepatic S9 from male Sprague Dawley rats. Parent chemicals are incubated for 2 hours in the AIME assay prior to transfer to the VM7Luc ERTA assay plate. […] This endpoint evaluates cytotoxicity in metabolism negative mode. Using a type of flourescent probe in VM7Luc cells, loss-of-signal activity can be used to understand loss of viability. This assay endpoint, CCTE_Deisenroth_AIME_384WELL_CTox_Inactive, was analyzed with bidirectional fitting in the ERTA assay.
# The AIME procedure consists of a preparative "pre-stamping" step using a barium chloride/poly-L-lysine (PLL) solution followed by "stamping" the lid in alginate-hepatic S9 (metabolism positive) or alginate-water (metabolism negative) to form microspheres. Once stamping is completed, the AIME lids are placed in duplicate microplates (metabolism positive or negative) containing chemical solutions and incubated for two hours to facilitate metabolic reactions. The conditioned medium, containing parent chemical or metabolites, is then transferred to the cell-based VM7Luc Estrogen Receptor Transactivation Assay (ERTA) for 24 hours. A typical experimental design tests a 10-point concentration series (0.002 - 200 uM) for 8 compounds (96-well format)1 or 32 compounds (384-well format)2 in single technical replicate. AIME assay controls include trans-stilbene (bioactivated control) and ethylparaben (bioinactivated control). ERTA assay plate controls include 17-beta estradiol (positive control) and DMSO (solvent control). Experiments typically comprise a minimum of four experimental replicates (n=4).
SMILES,outcome,AC50
CSC(=O)c1cccc2nnsc12,inactive,
CC(=O)[C@H]1CC[C@H]2[C@@H]3CCC4=CC(=O)CC[C@]4(C)[C@H]3CC[C@]12C,,27.4 µM (active)
O=C(c1ccc(O)cc1O)c1ccc(O)cc1O,inactive,
CCCOC(=O)NCCCN(C)C,inactive,
c1ccc2[nH]c(-c3cscn3)nc2c1,inactive,
CCOC(=O)COc1cc(-n2ncc(C(F)(F)F)c(C)c2=O)c(F)cc1Cl,inactive,
CCCCOC(=O)C(C)Oc1ccc(Oc2ccc(C(F)(F)F)cn2)cc1 (stereo not given),inactive,
Cc1nn(C)c(Oc2ccccc2)c1C=NOCc1ccc(C(=O)OC(C)(C)C)cc1,inactive,
c1ccc(Nc2ccccc2)cc1,inactive,
O=C(O)c1ccccc1,inactive,
